# Bioassay records from PubChem.
# eIF4E 4G PPI: eIF4E–eIF4G protein interaction inhibitors, primary screen, biochemical, uHTS, TR-FRET, eIF4GI fragment; Eukaryotic translation initiation factor 4E (Mus musculus) + Eukaryotic translation …; TR-FRET eIF4E-eIF4GI(517-606) binding, 2 h; inhibition, % at 21.7 µM; actives 0.37% (n = 220,000); AID 782, 2007;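 active = inhibition above about 30%, limit read from the data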;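 note: 0% = full FRET control wells and 100% = background wells lacking eIF4GI fragment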
# zVAD death inh: inhibitors of zVAD-triggered necroptosis, primary screen, L929 cells | AID 1377, 2008 | L929 zVAD necroptosis rescue, ATP luminescence, 24 h; with zVAD 60 µM | viability rescue, % at 10 µM | actives 0.38% (n = 220,000);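 active = activation, scaled between plate controls, above about 75%, limit read from the data; inactive = activation under that limit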;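 note: 0% = zVAD with DMSO and 100% = DMSO alone without zVAD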
# TNF death inh: inhibitors of TNF-alpha triggered necroptosis, primary screen, cell-based, Jurkat FADD-/-, single concentration; actives 0.068% (n = 220,000); Jurkat FADD-/- TNF necroptosis rescue, ATP luminescence, 24 h; 0 = TNF only, 100 = no-TNF cells; activation (protection from cell death), % at 10 µM;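 active = activation, meaning protection from cell death, of at least 50% relative to plate controls; inactive = activation below 50%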;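 note: necroptosis triggered by 40 ng/mL TNF-alpha added together with compound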
# EBV gp42 inh: Epstein-Barr virus gp42 inhibitors, primary screen, biochemical, uHTS, fluorescence polarization; Fluorescence polarization binding assay, mP read-out; Glycoprotein 42 (Epstein-Barr virus (strain AG876)), Q1HVG2; inhibition, % (tested at 21.74 µM); actives 0.42% (n = 220,000); AID 1085, 2008; in the data active = inhibition above about 50%
# Target sequence (Q1HVG2 whole entry, looked up): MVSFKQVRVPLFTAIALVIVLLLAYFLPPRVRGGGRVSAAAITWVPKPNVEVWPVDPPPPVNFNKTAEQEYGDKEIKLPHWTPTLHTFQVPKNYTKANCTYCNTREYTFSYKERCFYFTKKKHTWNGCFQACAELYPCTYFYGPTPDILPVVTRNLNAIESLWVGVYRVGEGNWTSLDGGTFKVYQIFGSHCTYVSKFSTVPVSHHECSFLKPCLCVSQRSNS
# zVAD necrop conf: inhibitors of zVAD-triggered necroptosis in L929, confirmation, L929 cells, duplicate runs | shares compounds with zVAD death inh | actives 16% (n = 760) | L929 zVAD-induced necroptosis rescue, ATP luminescence, 24 h | activation (protection from necroptosis), % at 10 µM;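 active = mean protection from necroptosis of at least 50% over duplicate tests; inactive = mean protection below 50%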;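 note: 0% = cells with zVAD alone and 100% = vehicle cells without zVAD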
# An asterisk follows results filed as active; / = no result shown. The list is not random: actives were taken first. Their share in the collection is about 1.2%.
SMILES,eIF4E 4G PPI,zVAD death inh,TNF death inh,EBV gp42 inh,zVAD necrop conf
Cc1cccc(NC(=O)Nc2cccc(C)n2)n1,2.6,2.3,-0.8,-6.4,/
CN(C)c1ccc(/C=N\NC(=O)c2csnn2)cc1,11.8,-0.2,-1.4,3.0,/
CCCC(=O)OCC(=O)Nc1ccc2[nH]c(=O)[nH]c2c1,1.9,0.7,-1.0,5.5,/
Cc1cc(/C(N)=N/OC(=O)Nc2ccc(Cl)cc2)no1,4.9,0.6,0.9,-11.8,/
Brc1ccc2[nH]c3c(NCc4ccccn4)ncnc3c2c1,5.5,75.0*,7.9,-4.2,1.7
CC(/C=C1\N=C(SCc2ccccc2)SC1=O)=C\c1ccccc1,-1.0,0.4,0.7,-29.3,/
O=C(/C=C/Sc1ccc(C(F)(F)F)cn1)c1ccccc1,-2.4,28.9,-24.3,-15.0,/
c1ccc2sc(NCC3CCCO3)nc2c1 (stereo unspecified),3.9,0.8,3.5,-18.6,/
COc1ccc2nc(NC(=O)CCNC(=O)c3ccccc3Cl)sc2c1,0.9,78.0*,1.6,-4.3,2.9
O=C(Nc1ccccc1)NC1CCCCNC1=O (stereo unspecified),4.7,1.2,6.0,-10.6,/
Cn1c(SCC(=O)NC(=O)Nc2ccccc2)nnc1-c1ccncc1,-7.1,0.9,1.9,-2.9,/
O=C(Nc1cccc(Oc2ccc3c(c2)C(=O)NC3=O)c1)c1cccs1,-5.3,87.0*,0.2,17.2,43.4
CCCS(=O)(=O)c1ccc(COC(=O)c2ccc(NC(C)=O)cc2)cc1,-0.5,79.1*,2.4,-6.6,0.4
Cc1ccc(-c2nc3ncccn3c2NC(=O)C2CC2)cc1,-1.8,1.1,0.8,-11.5,/
C=CCc1cccc(/C=N/c2ncn[nH]2)c1O,4.1,1.0,0.7,-14.3,/
COC(=O)c1ccccc1NC(=O)Nc1cc(C)ccn1,1.6,-0.2,-0.4,-11.1,/
CCC1(c2ccccc2)C(=O)NCNC1=O,1.5,75.0*,1.2,-12.3,3.6
CC(=O)Nc1ccc(C(=O)OCC(=O)NC(=O)NC2CCCCC2)cc1,-7.7,80.2*,-1.8,-24.7,42.5
CCOC(=O)CCC(=O)NNC(=O)c1ccc(NC(=O)c2ccccc2)cc1,0.2,75.4*,-0.6,0.0,12.4
CN(C)S(=O)(=O)c1cccc(NC(=O)CCSc2ccc(Cl)cc2)c1,5.8,76.7*,-2.9,12.0,41.6
N#Cc1ccsc1NC(=O)CSc1nnnn1-c1ccc(O)cc1,5.6,76.1*,1.8,12.5,40.9
CC(C)(C)c1csc(N/N=C/c2cccnc2)n1,7.0,77.0*,-0.1,-1.7,6.0
Cc1ccc(Cn2c(=O)c3ccccc3n3nc(C)cc23)cc1,-0.5,-0.7,1.5,-0.8,/
Cc1ccc(/C=N/Nc2ncnc3nc[nH]c23)cc1,-2.1,71.4,-6.6,-0.2,/
COc1cccc(/C(O)=C/c2nc3ccc(C(=O)NCCc4cccc(C)c4)cc3[nH]c2=O)c1,5.0,12.0,0.3,36.5,/
SMILES,eIF4E 4G PPI,zVAD death inh,TNF death inh,EBV gp42 inh,zVAD necrop conf
S=c1[nH]nc(-c2ccncc2)n1/N=C/C(Cl)=C\c1ccccc1,-0.8,84.9*,1.8,-18.7,5.5
Cc1ccc(N=c2oc3cc(O)ccc3cc2C(N)=O)cc1,-6.5,78.6*,-11.1,-24.7,37.7
COc1ccc(N2CCN(C(=O)Nc3cccc(C(F)(F)F)c3)CC2)cc1,13.3,0.3,2.4,3.2,/
CCCN1C(=O)/C(=C/c2ccc3c(c2)OCO3)NC1=S,-1.9,87.2*,45.6,-0.3,90.4*
Oc1c(C=Nc2ccccc2Cl)[nH]c2ccccc12,3.2,0.5,-3.7,3.0,/
CCC12CN3CC(CC)(CN(C1)C3c1ccc([N+](=O)[O-])o1)C2=O (stereo unspecified),0.7,16.8,0.1,-10.0,/
CCC1(C)N=C(N)Nc2nc3cc(C)c(C)cc3n21 (stereo unspecified),1.2,-0.5,-2.2,-10.6,/
CN(C)/C=C/C(=O)c1ccc(Cl)cc1,-1.0,0.8,-4.9,-5.5,/
O=C(/C(=C/c1ccccc1)c1ccccc1)N1CCCCC1,3.1,0.0,-7.1,-4.0,/
CCCCN(CC)CCCNC(=O)c1cc2c(=O)n(C)c3ccccc3c2n1C,-8.2,80.1*,-0.8,-20.0,33.5
Cc1ccc2c(c1)C1CN(C)CCC1N2C(=O)Nc1ccc(Cl)cc1 (stereo unspecified),-8.8,81.9*,10.5,-10.2,7.7
